Z-score and composite z-score data for nine molecules are collected here from PubChem BioAssay.

The nature of assay [1]: compound effects on lung adenocarcinoma cell viability – A549, calcein-AM fluorescence, 48 h, basal, profiling panel (AID 1162). Also: test concentration not given here. Conditions: higher = more signal.
A short description of assay [2]: compound effects on differentiated 3T3-L1 adipocyte viability – cell-based, 3T3-L1 adipocytes, calcein-AM fluorescence, 48 h, basal, profiling panel (AID 1163). Also: test concentration not given here. The conditions noted are these: 3T3-L1 adipocytes viability, higher = more signal.
A short description of assay [3]: compound effects on hepatocellular carcinoma cell viability – HepG2, calcein-AM fluorescence, 48 h, basal, profiling panel (AID 1164). Also: test concentration not given here. Conditions: higher = more signal.
Assay [4] in a line: compound effects on multiple myeloma cell viability – MM1S, calcein-AM fluorescence, 48 h, basal, profiling panel (AID 1165). Also: test concentration not given here. Conditions: higher = more signal.
Assay [5] in a line: calcein-AM signal in unstimulated myeloma cells – cell-based, calcein-AM fluorescence, 48 h, PK04 Diversity Set, profiling panel (AID 1166).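 Also: cells grown under basal conditions without added stimulus; test concentration not given here.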 The conditions noted are these: RPMI8226 myeloma viability, higher = more signal.
Assay [6] is described as follows: JC-1 mitochondrial signal, unstimulated HepG2 cells – cell-based, JC-1 fluorescence, 24 h, 100 nL compound, profiling panel (AID 1167). Also: test concentration not given here. The conditions noted are these: HepG2 mitochondrial potential, higher = more signal.
Assay [7] in a line: JC-1 mitochondrial signal, unstimulated adipocytes – cell-based, JC-1 fluorescence, 3T3-L1 adipocytes, 24 h, 100 nL compound, profiling panel (AID 1168). Also: test concentration not given here. Conditions: JC-1 mitochondrial fluorescence, higher = more signal, called active from +8 up or from −8 down.
Assay [8] can be described thus: JC-1 mitochondrial signal, unstimulated myeloma cells – cell-based, JC-1 fluorescence, RPMI8226, 24 h, 100 nL compound, profiling panel (AID 1169). Also: test concentration not given here. Conditions: JC-1 mitochondrial potential fluorescence, higher = more signal.
The nature of assay [9]: JC-1 mitochondrial signal, unstimulated MM1S myeloma – cell-based, JC-1 fluorescence, 24 h, 100 nL compound, profiling panel (AID 1170). Also: test concentration not given here. The conditions noted are these: MM1S mitochondrial potential, higher = more signal.
Assay [10] in a line: resazurin metabolic signal in A549 cells – cell-based, resazurin fluorescence, 24 h, PK04 Diversity Set, profiling panel (AID 1171). Also: test concentration not given here. Conditions: A549 viability, higher = more signal, called active from +8 up or from −8 down.
Assay [11] is described as follows: resazurin metabolic signal in HepG2 cells – cell-based, resazurin fluorescence, 24 h, PK04 Diversity Set, profiling panel (AID 1172). Also: test concentration not given here. Conditions: HepG2 viability, higher = more signal.
Assay [12] is described as follows: budding yeast growth changes without added modifier – OD600, strain BY4716, 24 h, basal condition, primary screen (AID 1173). The conditions noted are these: S. cerevisiae BY4716 growth, OD600, 24 h; higher = more signal, called active from +8 up or from −8 down.
The nature of assay [13]: viability profiling in MM1S myeloma cells – cell-based, resazurin fluorescence, basal, 24 h, PK04 Diversity Set, profiling panel (AID 1174). Also: test concentration not given here. The conditions noted are these: higher = more signal, called active from +8 up or from −8 down.
Assay [14] has as its target Dihydroorotate dehydrogenase (quinone), mitochondrial (Plasmodium falciparum (isolate 3D7)) (UniProt Q08210). Nature of the assay: inhibition of P. falciparum DHODH – biochemical, C-terminal His tag, absorbance 600 nm, primary screen (AID 1175).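 Also: recombinant parasite enzyme with a five histidine tag at its C terminus; test concentration not given here.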 The conditions noted are these: PfDHODH enzyme, DCIP absorbance 600 nm; higher = more signal, called active from +8 up or from −8 down.

A short description of assay [15]: inhibition of PAO1 biofilm formation – strain PAO1, LB-PBS medium, absorbance 600 nm, primary screen (AID 1176). Also: test concentration not given here. The conditions noted are these: P. aeruginosa PAO1 growth/biofilm, A600, 12 h; higher = more signal.
A short description of assay [16]: growth modulation of vineyard yeast isolate – strain RM11-1a, OD600, basal, 24 h, primary screen (AID 1177).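 Also: cultures grown under basal conditions with no added stressor; test concentration not given here.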 Conditions: S. cerevisiae RM11-1a growth, OD600, 24 h; higher = more signal, called active from +8 up or from −8 down.
Assay [17] in a line: growth of efflux-deficient E. coli DRC39 – strain DRC39, OD650, 24 h, E. coli filamentation inducers, primary screen (AID 1178).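 Also: growth measured as culture turbidity by optical density at 650 nm; test concentration not given here.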 The conditions noted are these: E. coli DRC39 acrAB, higher = more signal, called active from +8 up or from −8 down.
Assay [18] is described as follows: growth of efflux-deficient E. coli DRC39 – strain DRC39, OD650, 48 h, E. coli filamentation inducers, primary screen (AID 1179).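 Also: screen aims at cell division blockers that make cells filament.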 The conditions noted are these: E. coli DRC39 delta-acrAB growth, higher = more signal, called active from +8 up or from −8 down.
Assay [19] can be described thus: viability profiling in RPMI8226 myeloma cells – cell-based, resazurin fluorescence, basal, 24 h, PK04 Diversity Set, profiling panel (AID 1180).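 Also: RPMI8826 multiple myeloma cell line at 5000 cells per well; test concentration not given here.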 The conditions noted are these: higher = more signal.
Assay [20] deals with E3 ubiquitin-protein ligase XIAP (Homo sapiens) (UniProt P98170). Nature of the assay: small molecules binding XIAP protein – biophysical, small-molecule microarray, fluorescence 635 nm, primary screen (AID 1181).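 Also: score merges 667 nm emission and signal to noise over triplicate slides.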 The conditions noted are these: higher = more signal.
E3 ubiquitin-protein ligase XIAP (Homo sapiens), sequence (P98170 whole entry, looked up): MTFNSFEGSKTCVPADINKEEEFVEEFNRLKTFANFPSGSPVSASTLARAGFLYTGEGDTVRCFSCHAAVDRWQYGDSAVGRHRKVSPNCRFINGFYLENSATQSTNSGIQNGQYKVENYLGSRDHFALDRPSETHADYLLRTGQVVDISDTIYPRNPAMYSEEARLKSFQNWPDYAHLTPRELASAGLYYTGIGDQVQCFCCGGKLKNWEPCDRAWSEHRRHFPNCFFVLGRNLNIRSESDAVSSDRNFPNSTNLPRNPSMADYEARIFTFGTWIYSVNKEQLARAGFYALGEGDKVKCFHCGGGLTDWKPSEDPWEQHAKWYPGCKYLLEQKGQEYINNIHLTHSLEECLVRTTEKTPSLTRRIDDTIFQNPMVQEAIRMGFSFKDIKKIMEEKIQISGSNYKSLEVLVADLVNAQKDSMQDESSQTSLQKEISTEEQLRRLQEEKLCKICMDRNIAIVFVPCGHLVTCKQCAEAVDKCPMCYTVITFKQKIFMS

Activity calls are given as the source filed them. Unless noted, no rule for the calls is given here.

Dihydroorotate dehydrogenase (quinone), mitochondrial (Plasmodium falciparum (isolate 3D7)), sequence (Q08210 whole entry, looked up): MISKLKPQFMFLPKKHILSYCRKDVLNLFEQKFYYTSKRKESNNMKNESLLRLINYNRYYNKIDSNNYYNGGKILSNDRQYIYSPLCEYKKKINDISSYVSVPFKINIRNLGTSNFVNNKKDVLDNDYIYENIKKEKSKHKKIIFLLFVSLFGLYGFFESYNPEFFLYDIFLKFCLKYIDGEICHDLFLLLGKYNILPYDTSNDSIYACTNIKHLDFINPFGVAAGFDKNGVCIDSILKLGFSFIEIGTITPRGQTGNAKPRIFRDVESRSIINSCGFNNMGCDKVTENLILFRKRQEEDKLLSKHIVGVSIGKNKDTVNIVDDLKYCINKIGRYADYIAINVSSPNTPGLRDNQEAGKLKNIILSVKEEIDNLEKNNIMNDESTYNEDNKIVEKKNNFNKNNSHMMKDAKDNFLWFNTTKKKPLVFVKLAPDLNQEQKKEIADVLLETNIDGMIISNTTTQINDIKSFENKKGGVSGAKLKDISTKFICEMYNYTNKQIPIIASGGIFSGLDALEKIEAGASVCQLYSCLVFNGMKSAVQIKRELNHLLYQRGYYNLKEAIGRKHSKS

Regarding `CCOC(=O)C[C@H]1[C@H](OC(=O)c2ccc(-c3ccccc3)cc2)[C@@H](NC(=O)C2CCCCC2)c2cc(OCCCO)ccc2N1C(=O)Cc1ccc(OC)cc1`, the z-score in [1] is -0.869; in [2], 0.0396; in [3], -0.216; in [4], -0.581; in assay [5] it was -0.938; in [6], 0.801. Further, the z-score in [7] was -0.199 (inactive); in assay [8] it was 0.823; in assay [9] it was 0.488; in assay [10], -0.0129 (inactive); in assay [11], -0.0995; in assay [12], 0.857 (inactive). Further, the z-score in assay [13] was -0.456 (inactive); in [15], 0.55 (inactive); in assay [16], -0.442 (inactive); in [17], 0.0009 (inactive); in [18], 0.0016 (inactive); in assay [19] it was -0.131. For the same molecule, the composite z-score in [14] is -0.175 (inactive); in assay [20], -0.144.

Turning to `C=C(COC)C(=O)CC[C@@H](OC(=O)c1ccccc1-c1ccccc1C(=O)O)c1ccccc1OCCO`, the z-score was -0.184 in [1]; 0.615 in assay [2]; -0.248 in assay [3]; -3.31 in [4]; -3.75 in [5]; -1.13 in assay [6]. Further, the z-score in assay [7] was -0.305 (inactive); in assay [8] it was -0.88; in [9], -1.84; in assay [10], 0.393 (inactive); in assay [11], 0.078; in assay [12], -1.22 (inactive). For the same molecule, the z-score in assay [13] was -1.95 (inactive); in assay [15] it was 2.1 (inactive); in [16], -0.341 (inactive); in [17], 0.0796 (inactive); in assay [18], -0.129 (inactive); in assay [19] it was -1.81. Besides, the composite z-score is -1.57 (inactive) in assay [14] and 0.261 in assay [20].

For `COc1c(C)cc(-c2cc3c(c(CCc4ccccc4)n2)[Si](C(C)C)(C(C)C)O[C@H]3c2ccccc2)cc1C`, the z-score in assay [1] is -0.216; in assay [2], -0.945; in assay [3], 0.297; in assay [4], -3.19; in [5], -3.11; in assay [6] it was -2.39. Further, the z-score in assay [7] was -0.729 (inactive); in assay [8], -1.04; in assay [9] it was -1.24; in assay [10], 0.453 (inactive); in [11] it was -0.0275; in [12] it was 0.597 (inactive). In addition, the z-score was 0.135 (inactive) in [13]; 0.608 (inactive) in assay [15]; 1.42 (inactive) in assay [16]; -0.754 (inactive) in [17]; -0.744 (inactive) in assay [18]; -3.7 in assay [19]. For the same molecule, the composite z-score was 0.0798 (inactive) in assay [14] and -0.195 in [20].

With `COC(=O)[C@@]1(Cc2ccc(F)cc2)[C@H]2c3cc(C(=O)N4CCCC4)n(Cc4ccc(OC(F)(F)F)cc4)c3C[C@H]2CN1C(=O)c1ccccc1`, the z-score in [1] was -1.21; in [2] it was -0.749; in [3], 0.0322; in assay [4], -1.04; in assay [5], -0.55; in [6] it was -0.269. The z-score in [7] was -1.35 (inactive); in assay [8] it was -0.603; in assay [9] it was -0.787; in assay [10], -0.165 (inactive); in assay [11] it was 0.178; in [12], 0.944 (inactive). Also, the z-score in assay [13] was -0.799 (inactive); in assay [15], 0.827 (inactive); in [16] it was 0.157 (inactive); in assay [17] it was -0.961 (inactive); in assay [18], -0.678 (inactive); in assay [19], -0.453. The results for the composite z-score in assay [14] and in assay [20] were -0.132 (inactive) and 0.0306, respectively.

On to `COC(=O)[C@@]1(Cc2ccc(OC)cc2)[C@H]2c3cc(C(=O)N(C)C)n(Cc4c(CO)[nH]cc(C)c4=O)c3C[C@H]2CN1C(=O)c1ccccc1`, for which the z-score is -1.38 in assay [1]; -0.621 in assay [2]; -0.177 in assay [3]; -0.314 in assay [4]; -0.411 in [5]; -0.67 in [6]. Besides, the z-score in assay [7] is -1.33 (inactive); in [8], -0.0347; in assay [9], -1.24; in assay [10] it was 0.252 (inactive); in assay [11] it was -0.548; in [12], -0.0117 (inactive). Moreover, the z-score was -1.06 (inactive) in [13]; 0.371 (inactive) in assay [15]; -0.463 (inactive) in assay [16]; -0.897 (inactive) in assay [17]; -0.542 (inactive) in assay [18]; -0.717 in [19]. The composite z-score in assay [14] was -0.501 (inactive); in assay [20], -0.127.

Turning to `C[C@]1(C(=O)O)c2ccccc2C(=O)N(Cc2cc(C(F)(F)F)cc(C(F)(F)F)c2)[C@H]1c1ccc(CO)cc1`, the z-score in assay [1] is -0.557; in assay [2] it was 0.261; in assay [3], -0.164; in assay [4], -0.103; in assay [5], -0.329; in assay [6], -0.244. Moreover, the z-score in assay [7] was -0.107 (inactive); in assay [8], -0.117; in assay [9], -0.468; in [10], 0.449 (inactive); in assay [11], 0.341; in [12], 0.0491 (inactive). Also, the z-score in assay [13] was 0.385 (inactive); in [15], -0.0528 (inactive); in [16], -0.161 (inactive); in [17] it was -0.124 (inactive); in [18] it was -0.515 (inactive); in assay [19] it was 0.306. The composite z-score in assay [14] was -0.979 (inactive); in assay [20] it was -0.173.

With `CCOC(=O)C1=CCC(c2cccn2C(=O)OC(C)(C)C)N(S(=O)(=O)c2ccc(C)cc2)C1` (stereo not given), the z-score in assay [1] is -0.982; in assay [2], -0.838; in assay [3], -0.168; in assay [4], -3.2; in [5] it was -3.67; in assay [6] it was 2.22. The z-score was 0.066 (inactive) in [7]; -1.11 in assay [8]; -2.93 in assay [9]; -0.373 (inactive) in assay [10]; 0.573 in [11]; -0.902 (inactive) in assay [12]. Further, the z-score in assay [13] is -0.926 (inactive); in assay [15], -0.144 (inactive); in assay [16], 0.824 (inactive); in assay [17], -0.484 (inactive); in [18] it was 0.605 (inactive); in assay [19], -0.538. In addition, the composite z-score in [14] was 0.068 (inactive); in [20] it was 0.177.

For `O=C1OC[C@@H](c2ccccc2)n2cc(/C=C/c3ccccc3)cc21`, the z-score in [1] was -0.235; in assay [2], 1.75; in assay [3], -0.202; in assay [4], -0.472; in [5] it was -0.597; in [6], -0.564. Also, the z-score is 0.156 (inactive) in [7]; -0.161 in [8]; -0.735 in assay [9]; 0.229 (inactive) in assay [10]; -0.295 in assay [11]; -2.5 (inactive) in assay [12]. The z-score was 0.539 (inactive) in [13]; -0.353 (inactive) in assay [15]; 0.561 (inactive) in assay [16]; -0.0891 (inactive) in [17]; -0.733 (inactive) in [18]; -0.302 in assay [19]. Also, the composite z-score in assay [14] was -2.31 (inactive); in assay [20] it was -0.286.

On to `CC(CO)N1C(=O)[C@@H]2[C@H]3C(=O)OCC=C[C@H]3OC23C=CCN(c2ccc4ccccc4c2)C(=O)[C@@H]13` (stereo not given in full), for which the z-score in [1] was 0.0456; in assay [2], 0.0291; in [3], -0.432; in assay [4] it was -0.496; in assay [5], -0.149; in [6] it was -0.626. The z-score was -0.654 (inactive) in assay [7]; 0.109 in assay [8]; 0.563 in [9]; 0.873 (inactive) in [10]; 0.984 in [11]; -0.0392 (inactive) in assay [12]. Besides, the z-score in [13] is 0.224 (inactive); in assay [15], -0.0432 (inactive); in assay [16], -0.405 (inactive); in assay [17] it was -0.398 (inactive); in assay [18], -0.534 (inactive); in assay [19] it was 0.492. Moreover, the values for the composite z-score in assay [14] and in assay [20] were 0.0007 (inactive) and -0.138, respectively.
